Test results taken from PubChem BioAssay AID1159580 (chemical genetic matrix, 2015).
Hit rate of the full screen: of about 5,500 compounds, about 2,000 (36%) were called active. About 18% were inconclusive and are not listed. No stated cut-off is given here; in the data, active means normalized growth mostly below about 0.91 (no sharp cut-off); inconclusive means no clear call, values can overlap the other calls; inactive means mostly above about 0.92. This is one part of the list.

Assay: chemical genetic growth profiling, strain panel (AID 1159580);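 further: tested at 20 µM; growth read once vehicle control cultures reached saturation at 30 °C; 1 = growth at the plate median or of vehicle wells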
Settings: S. cerevisiae deletion strains, growth OD

Measured: normalized growth

C/C=C(/C)C(=O)OC1CCC2(C)C3CCC4C5(O)CC(O)C6(O)C(CN7CC(C)CCC7C6(C)O)C5(O)CC42OC13O (configuration not stated)
active: locus YBR021W, strain FUR4, stronger effect = lower value 0.747 | locus YER167W, strain BCK2, stronger effect = lower value 0.852 | locus YJR043C, strain POL32, stronger effect = lower value 0.845 | locus YKR001C, strain vps1, stronger effect = lower value 0.821 | locus YLR262C, strain YPT6 (second series), stronger effect = lower value 0.82 | locus YLR330W, strain CHS5, stronger effect = lower value 0.902 | locus YLR342W, strain FKS1 (second series), stronger effect = lower value 0.715 | locus YLR418C, strain cdc73, stronger effect = lower value 0.705 | locus YNL307C, strain MCK1, stronger effect = lower value 0.83 | locus YOR184W, strain ser1, stronger effect = lower value 0.815
inactive: locus YAL021C, strain ccr4, stronger effect = lower value 0.955 | locus YAL026C, strain drs2, stronger effect = lower value 0.954 | locus YAL030W, strain snc1, stronger effect = lower value 1.01 | locus YBL061C, strain skt5, stronger effect = lower value 1.01 | locus YBR009C, strain hhf1, stronger effect = lower value 0.951 | locus YBR023C, strain chs3, stronger effect = lower value 0.992 | locus YBR171W, strain sec66, stronger effect = lower value 0.968 | locus YBR229C, strain ROT2, stronger effect = lower value 0.97 | locus YBR231C, strain swc5, stronger effect = lower value 0.991 | locus YBR279W, strain paf1, stronger effect = lower value 0.99 | locus YCL011C, strain gbp2, stronger effect = lower value 0.993 | locus YCL016C, strain dcc1, stronger effect = lower value 1.01 | locus YCL029C, strain bik1, stronger effect = lower value 0.979 | locus YCL069W, strain vba3, stronger effect = lower value 0.971 | locus YCR088W, strain abp1, stronger effect = lower value 0.993 | locus YDL005C, strain med2, stronger effect = lower value 1.01 | locus YDL035C, strain GPR1, stronger effect = lower value 0.922 | locus YDL040C, strain nat1, stronger effect = lower value 0.994 | locus YDL074C, strain BRE1, stronger effect = lower value 0.844 | locus YDL101C, strain DUN1, stronger effect = lower value 0.95 | locus YDL185W, strain tfp1, stronger effect = lower value 0.994 | locus YDL192W, strain arf1, stronger effect = lower value 0.96 | locus YDR001C, strain nth1, stronger effect = lower value 0.995 | locus YDR069C, strain doa4, stronger effect = lower value 1.01 | locus YDR101C, strain arx1, stronger effect = lower value 0.955 | locus YDR137W, strain rgp1, stronger effect = lower value 0.857 | locus YDR150W, strain NUM1, stronger effect = lower value 0.986 | locus YDR159W, strain sac3, stronger effect = lower value 0.974 | locus YDR162C, strain NBP2, stronger effect = lower value 0.942 | locus YDR195W, strain ref2 1.04 | locus YDR297W, strain sur2, stronger effect = lower value 0.982 | locus YDR318W, strain mcm21, stronger effect = lower value 0.964 | locus YDR334W, strain swr1, stronger effect = lower value 0.977 | locus YDR335W, strain msn5, stronger effect = lower value 0.999 | locus YDR388W, stronger effect = lower value 0.953 | locus YDR392W, strain spt3, stronger effect = lower value 0.95 | locus YDR502C, strain sam2, stronger effect = lower value 0.937 | locus YEL003W, strain gim4, stronger effect = lower value 0.993 | locus YEL037C, strain rad23, stronger effect = lower value 0.984 | locus YEL061C, strain CIN8 (second series), stronger effect = lower value 0.981 | locus YEL061C, strain CIN8, stronger effect = lower value 0.961 | locus YER015W, strain faa2, stronger effect = lower value 0.999 | locus YER016W, strain bim1, stronger effect = lower value 1.07 | locus YER110C, stronger effect = lower value 0.963 | locus YER111C, strain swi4, stronger effect = lower value 0.995 | locus YER155C, strain BEM2 (second series), stronger effect = lower value 0.969 | locus YER155C, strain BEM2, stronger effect = lower value 0.966 | locus YFR010W, strain ubp6, stronger effect = lower value 0.969 | locus YGL078C, strain dbp3, stronger effect = lower value 0.989 | locus YGL086W, strain mad1, stronger effect = lower value 0.953 | locus YGL167C, strain pmr1, stronger effect = lower value 0.996 | locus YGL173C, strain kem1, stronger effect = lower value 0.998 | locus YGL227W, strain vid30, stronger effect = lower value 1 | locus YGL240W, strain doc1, stronger effect = lower value 0.988 | locus YGL248W, strain PDE1, stronger effect = lower value 0.928 | locus YGL253W, strain hxk2, stronger effect = lower value 1 | locus YGR135W, strain pre9, stronger effect = lower value 0.928 | locus YGR252W, strain gcn5, stronger effect = lower value 0.789 | locus YHR013C, strain ard1, stronger effect = lower value 0.995 | locus YHR027C, strain rpn1, stronger effect = lower value 1 | locus YHR030C, strain SLT2, stronger effect = lower value 0.982 | locus YHR079C, strain IRE1 (second series), stronger effect = lower value 0.972 | locus YHR094C, strain hxt1, stronger effect = lower value 0.971 | locus YHR129C, strain ARP1, stronger effect = lower value 0.955 | locus YHR142W, strain chs7, stronger effect = lower value 0.974 | locus YHR200W, strain rpn10, stronger effect = lower value 0.973 | locus YIL066C, strain RNR3, stronger effect = lower value 0.885 | locus YIL073C, strain SPO22, stronger effect = lower value 0.924 | locus YIL125W, strain kgd1, stronger effect = lower value 0.976 | locus YIR030C, strain dcg1, stronger effect = lower value 0.978 | locus YJL092W, strain hpr5, stronger effect = lower value 1 | locus YJL095W, strain BCK1 (second series), stronger effect = lower value 1 | locus YJL095W, strain BCK1, stronger effect = lower value 0.891 | locus YJL115W, strain asf1, stronger effect = lower value 0.985 | locus YJL129C, strain trk1, stronger effect = lower value 1 | locus YJL134W, strain LCB3, stronger effect = lower value 0.983 | locus YJL154C, strain vps35, stronger effect = lower value 0.989 | locus YJL164C, strain tpk1, stronger effect = lower value 0.996 | locus YJL166W, strain qcr8, stronger effect = lower value 0.994 | locus YJL168C, strain set2, stronger effect = lower value 0.976 | locus YJL187C, strain SWE1 (second series), stronger effect = lower value 0.943 | locus YKL009W, strain mrt4, stronger effect = lower value 0.987 | locus YKL068W, stronger effect = lower value 0.961 | locus YKL085W, strain MDH1 (second series), stronger effect = lower value 0.948 | locus YKL085W, strain MDH1, stronger effect = lower value 0.948 | locus YKL160W, strain elf1, stronger effect = lower value 1.02 | locus YKL190W, strain CNB1, stronger effect = lower value 0.979 | locus YKR026C, strain gcn3, stronger effect = lower value 0.988 | locus YKR091W, strain srl3, stronger effect = lower value 1.01 | locus YLL001W, strain dnm1, stronger effect = lower value 0.985 | locus YLL026W, stronger effect = lower value 1 | locus YLL041C, strain sdh2, stronger effect = lower value 0.991 | locus YLR027C, strain aat2, stronger effect = lower value 1 | locus YLR039C, strain RIC1, stronger effect = lower value 0.889 | locus YLR058C, strain SHM2, stronger effect = lower value 0.949 | locus YLR102C, strain apc9, stronger effect = lower value 0.972 | locus YLR221C, strain rsa3, stronger effect = lower value 0.968 | locus YLR258W, strain gsy2, stronger effect = lower value 0.998 | locus YLR262C, strain YPT6, stronger effect = lower value 1 | locus YLR268W, strain sec22, stronger effect = lower value 0.938 | locus YLR320W, strain mms22, stronger effect = lower value 0.959 | locus YLR342W, strain FKS1, stronger effect = lower value 1 | locus YLR357W, strain rsc2, stronger effect = lower value 1.02 | locus YLR370C, strain arc18, stronger effect = lower value 0.994 | locus YLR371W, strain rom2, stronger effect = lower value 0.985 | locus YLR384C, strain iki3, stronger effect = lower value 0.991 | locus YML016C, strain PPZ1, stronger effect = lower value 0.969 | locus YML032C, strain rad52, stronger effect = lower value 0.935 | locus YML120C, strain ndi1, stronger effect = lower value 0.997 | locus YML124C, strain tub3, stronger effect = lower value 0.97 | locus YMR058W, strain fet3, stronger effect = lower value 0.993 | locus YMR078C, strain ctf18, stronger effect = lower value 0.968 | locus YMR125W, strain sto1, stronger effect = lower value 0.991 | locus YMR129W, stronger effect = lower value 1 | locus YMR205C, strain PFK2, stronger effect = lower value 0.986 | locus YMR223W, strain ubp8, stronger effect = lower value 0.957 | locus YMR231W, strain pep5, stronger effect = lower value 1 | locus YMR263W, strain SAP30, stronger effect = lower value 0.943 | locus YMR307W, strain GAS1, stronger effect = lower value 0.626 | locus YNL067W, strain RPL9B, stronger effect = lower value 0.962 | locus YNL071W, strain lat1, stronger effect = lower value 0.98 | locus YNL209W, strain ssb2, stronger effect = lower value 0.997 | locus YNL233W, strain BNI4, stronger effect = lower value 0.908 | locus YNL248C, strain rpa49, stronger effect = lower value 0.973 | locus YNL250W, strain rad50, stronger effect = lower value 0.992 | locus YNL271C, strain bni1, stronger effect = lower value 0.996 | locus YNL298W, strain CLA4, stronger effect = lower value 0.967 | locus YNL322C, strain KRE1 (second series), stronger effect = lower value 1.03 | locus YNL322C, strain KRE1, stronger effect = lower value 0.947 | locus YNR049C, strain mso1, stronger effect = lower value 1.02 | locus YNR052C, strain pop2, stronger effect = lower value 1.02 | locus YOL006C, strain TOP1, stronger effect = lower value 0.627 | locus YOL012C, strain htz1 0.727 | locus YOL147C, strain pex11, stronger effect = lower value 0.96 | locus YOR001W, strain rrp6, stronger effect = lower value 0.937 | locus YOR061W, strain CKA2, stronger effect = lower value 0.975 | locus YOR069W, strain VPS5, stronger effect = lower value 0.981 | locus YOR070C, strain gyp1, stronger effect = lower value 0.987 | locus YOR080W, strain dia2, stronger effect = lower value 1 | locus YOR083W, strain WHI5, stronger effect = lower value 1.03 | locus YOR106W, strain vam3, stronger effect = lower value 1.02 | locus YOR136W, strain idh2, stronger effect = lower value 0.979 | locus YOR144C, strain elg1, stronger effect = lower value 0.963 | locus YOR265W, strain rbl2, stronger effect = lower value 0.984 | locus YOR270C, strain vph1, stronger effect = lower value 0.94 | locus YOR290C, strain snf2, stronger effect = lower value 1.03 | locus YOR316C, strain cot1, stronger effect = lower value 0.969 | locus YPL051W, strain arl3, stronger effect = lower value 1.02 | locus YPL055C, strain LGE1, stronger effect = lower value 0.877 | locus YPL078C, strain atp4, stronger effect = lower value 1.01 | locus YPL106C, strain sse1, stronger effect = lower value 1.01 | locus YPL240C, strain hsp82, stronger effect = lower value 0.988 | locus YPR119W, strain clb2, stronger effect = lower value 0.969 | locus YPR141C, strain kar3, stronger effect = lower value 0.978 | locus YPR163C, strain tif3, stronger effect = lower value 0.964 | locus YPR167C, strain met16, stronger effect = lower value 0.967 | strain wtn01, stronger effect = lower value 0.949
